A selection: hits, their analogues and other compounds. The true share with any hit is near 2.6%.
TPT1 inhibitor = C. albicans TPT1 enzyme inhibition; recombinant caTPT1, FP RNA substrate dephosphorylation; inhibition, % at 5 µM; actives 0.81% (n = 300,000); AID 1962;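 active means inhibition above the mean of all tested compounds plus 3 SD, set per screening campaign, cut at about 24% in these data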;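 further: plate controls were DMSO alone for no effect and ferristatin control at 100 nM for full effect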
IDE act = boosts human insulin-degrading enzyme activity in HEK cells | actives 0.073% (n = 340,000) | FAbeta-B cleavage, fluorescence polarization; 0% vehicle, 100% cell-free pure enzyme wells | P14735 | activation, % at 5.96 µM;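 active means activation above the mean of all tested compounds plus 3 SD, set per screening campaign, cut at about 17% in these data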
Target sequence (P14735 whole entry, looked up): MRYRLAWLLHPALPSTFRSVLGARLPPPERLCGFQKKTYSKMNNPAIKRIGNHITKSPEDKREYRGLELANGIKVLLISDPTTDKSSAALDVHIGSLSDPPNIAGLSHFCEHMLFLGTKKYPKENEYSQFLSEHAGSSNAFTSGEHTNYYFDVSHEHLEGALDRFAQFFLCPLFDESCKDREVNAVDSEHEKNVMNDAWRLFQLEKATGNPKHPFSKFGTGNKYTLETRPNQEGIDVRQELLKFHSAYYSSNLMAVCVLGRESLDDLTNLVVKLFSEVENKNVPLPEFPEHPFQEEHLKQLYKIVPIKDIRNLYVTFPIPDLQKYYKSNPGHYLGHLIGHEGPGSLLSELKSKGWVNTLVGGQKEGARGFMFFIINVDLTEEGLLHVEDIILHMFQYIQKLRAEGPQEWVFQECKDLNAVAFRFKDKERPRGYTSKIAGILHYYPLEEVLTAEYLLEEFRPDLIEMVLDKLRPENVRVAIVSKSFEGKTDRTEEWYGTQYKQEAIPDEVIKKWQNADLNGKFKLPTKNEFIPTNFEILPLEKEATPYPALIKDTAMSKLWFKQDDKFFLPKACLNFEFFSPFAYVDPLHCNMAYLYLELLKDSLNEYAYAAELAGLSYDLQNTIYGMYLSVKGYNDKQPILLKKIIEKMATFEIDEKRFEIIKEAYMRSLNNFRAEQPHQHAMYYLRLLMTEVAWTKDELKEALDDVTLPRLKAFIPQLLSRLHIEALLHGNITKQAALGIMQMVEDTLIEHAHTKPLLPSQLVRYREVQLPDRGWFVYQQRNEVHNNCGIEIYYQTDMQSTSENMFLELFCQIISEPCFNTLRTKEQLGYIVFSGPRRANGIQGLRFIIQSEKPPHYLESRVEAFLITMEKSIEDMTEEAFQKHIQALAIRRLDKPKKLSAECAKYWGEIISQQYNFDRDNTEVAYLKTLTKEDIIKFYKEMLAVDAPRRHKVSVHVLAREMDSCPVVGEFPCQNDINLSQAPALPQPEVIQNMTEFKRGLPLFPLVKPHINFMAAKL
IDE inh = inhibitors of human insulin-degrading enzyme in cells; P14735; HEK cells, FAbetaB cleavage, fluorescence polarization; inhibition, % at 5.59 µM; actives 0.41% (n = 320,000);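 active means percent inhibition above the average of all tested compounds plus 3 SD, set per screening campaign, cut at about 16% in these data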;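 further: IDE supplied by intact live HEK cells; FP after avidin binding of uncleaved biotin substrate so inhibition keeps polarization high; 0% = DMSO wells and 100% = 60 µM reference IDE inhibitor Ii1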
CRFBP-R2 block = blocks CRF-induced signaling of the CRF-BP/CRF-R2 complex | inhibition, % at 11.8 µM | actives 0.59% (n = 350,000) | HEK293 CRF-R2/CRF-BP, CRF-induced calcium fluorescence;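 active means inhibition of the ligand-induced calcium signal above about 50% at the single tested concentration, limit read from the data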
Myeloid diff MLP = promotes myeloid progenitor differentiation; ER-HoxA9 myeloid progenitors, lysozyme-GFP differentiation, flow cytometry; calls only at 10 µM; actives 1% (n = 360,000);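 active means normalized GFP-positive differentiation at or above the plate's own cutoff, the solvent-only control mean plus 3 SD; inconclusive means no clear call, values can overlap the other calls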;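 further: cells exposed to compound for four days before flow analysis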
CRFR2-BP ag = CRF-BP/CRF-R2 complex agonism | HEK293 CRF-R2/CRF-BP, calcium dye fluorescence (FLIPR); percent of saturating CRF peptide response | actives 0.46% (n = 350,000) | activation, % at 13.2 µM;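 active means activation of at least 50%, plus an integration ratio under a set limit after plate pattern correction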;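 further: plate controls were neutral control wells without compound for no effect and CRF at EC100 for full effect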
Active calls of the source: *; i = inactive; ? = inconclusive; . = not tested or not shown; + = active, no number.

SMILES	TPT1 inhibitor	IDE act	IDE inh	CRFBP-R2 block	Myeloid diff MLP	CRFR2-BP ag
COCCCn1c(SCC(=O)N2CCOCC2)nc2cc(Cl)ccc2c1=O	.	1	-2	-3	i	-2
Cc1cccc(C(=O)N2CCc3ccccc3C2)c1[N+](=O)[O-]	4	-1	-4	85*	i	-5
O=C(/C=C/c1ccc(F)cc1)N1CC[C@@]2(O)CCCC[C@H]2C1	-1	1	14	0	+	-1
COc1ccc(/C=N/Nc2ncnc3c2[nH]c2ccccc23)c(OC)c1OC	2	-9	7	1	i	-3
Cc1cc(C)nc(SCCC(=O)Nc2ccccc2C)n1	-3	3	-1	75*	i	0
S=c1nc(COc2ccccc2)[nH]c2ccccc12	3	-5	-2	3	+	0
Cc1nn(-c2ccccc2)nc1C(=O)Nc1nnc(C(F)(F)F)s1	2	3	-7	25	i	19
CC(=O)Nc1ccc(/C=N\NC(=O)CNS(=O)(=O)c2ccc([N+](=O)[O-])cc2)cc1	-1	2	4	-9	i	-1
CCOc1ccc(N2CC(O)=C(c3nc4ccccc4c(=O)[nH]3)C2=N)cc1	-2	4	1	-6	i	1
CCC(c1nnnn1C1CCCC1)N1CCN(C/C=C/c2ccccc2)CC1 (centres undefined)	.	.	.	.	i	.
Cc1ccc(NS(=O)(=O)c2cccc3nsnc23)cc1	-2	0	4	75*	i	-1
Nc1nnc(SCc2ccccc2Cl)s1	-3	2	1	0	i	-1
Cc1cccc(CNC(=O)c2ccc(NC(=O)C3=CSCCO3)cc2)c1	-4	5	-3	0	i	-1
N#C/C(C(=O)N1CCOCC1)=C1/SC(Cc2ccccc2)C(=O)N1c1ccccc1 (centres undefined)	21	3	7	19	i	0
CCCC[C@@H]1Cc2[nH][nH]c(=O)c2[C@H](c2ccc3ccccc3c2)O1	.	.	.	.	i	.
COc1ccc(Cl)cc1C(=O)NCCCSc1ccccc1	3	-1	5	22	i	2
O=C(O)c1ccc2c(c1)C(=O)N(CCc1c[nH]c3ccccc13)C2=O	.	3	.	-3	i	0
C[C@H]1C=C(C(=O)N2CCOCC2)O[C@@H](OCc2ccc(CO)cc2)C1	-3	2	3	-3	+	-1
CSc1ccc(S(=O)(=O)Nc2ccc3c(c2)OCCO3)cc1	-1	7	-4	-6	+	-4
O=C(Cc1c(F)cccc1Cl)NNC(=O)c1cccs1	.	6	2	-2	i	3
CCOC(=O)/C(N=Nc1c(C)n(C)n(-c2ccccc2)c1=O)=C(/O)c1ccccc1	-1	11	3	8	i	1
CCOC(=O)c1sc(NC(=O)CN(CC(C)C)CC(C)C)c(C(=O)OCC)c1C	-2	1	-3	74*	i	-1
COc1ccc(N2CCN(Cc3nc4c(c(=O)[nH]c(=O)n4C)n3Cc3cccc(Cl)c3)CC2)cc1	1	3	3	-28	+	-1
Cc1ccc(C(=O)NC(=S)N(C)C2CCCCC2)cc1	-1	-2	5	5	i	-1
C[C@]12CCC(=O)CC1=CCC1C3CC=C(C#N)[C@@]3(C)CC[C@@]12O (some centres undefined)	-4	3	9	-11	+	1
SMILES	TPT1 inhibitor	IDE act	IDE inh	CRFBP-R2 block	Myeloid diff MLP	CRFR2-BP ag
COC(=O)Nc1ccc(S(=O)(=O)N2CCCC(C(=O)NC3CCS(=O)(=O)C3)C2)cc1 (centres undefined)	1	1	-3	-2	i	-1
COc1ccc([C@@H]2CC=C(C(=O)O)[C@H](c3ccccc3F)N2S(=O)(=O)c2ccccc2C)cc1	2	-4	-1	-2	i	-1
CC(C(=O)Nc1sccc1C(N)=O)N1C(=O)C2CC=CCC2C1=O (centres undefined)	2	2	0	63*	i	-3
O=C(NCc1ccc(F)cc1)c1cccc2c1C(=O)c1ccc(N3CCOCC3)cc1S2(=O)=O	.	3	-2	-2	i	28
O=c1cc(-c2ccccc2[N+](=O)[O-])oc2ccccc12	0	4	1	-3	+	0
Oc1[nH]c2ccccc2c1N=Nc1ccc(F)cc1	7	-18	0	-59	i	62*
Cn1c(=O)c2c(ncn2CC(=O)N/N=C/C=C\c2ccccc2[N+](=O)[O-])n(C)c1=O	1	.	1	4	.	0
O=C(CSc1ccc(-c2ccncc2)nn1)N1CCN(c2ccccc2)CC1	-4	-11	10	63*	i	2
Cc1cc(C)cc(NS(=O)(=O)c2ccc3[nH]cc(C(=O)N4CCc5ccccc54)c(=O)c3c2)c1	-1	0	1	-101	i	61*
CCN(C(=O)COC(=O)c1c(C)nn(-c2ccccc2)c1C)C1CCS(=O)(=O)C1 (centres undefined)	-2	1	-1	11	i	-1
CCOC(=O)C1=NN(C(=O)c2ccccc2)C(O)(c2ccc(C)cc2)C1 (centres undefined)	-4	-1	0	-4	i	105*
COc1ccccc1Cc1c(-c2ccc(C#N)cc2)nc2c(Cl)cc(C(F)(F)F)cn12	.	.	.	.	+	.
CC[C@@H](C)[C@H](CN[C@H](CNC)C(C)C)NC[C@@H](C)c1ccc(CC(C)C)cc1	-2	7	2	-14	+	0
CCOc1ccccc1N(CC(=O)N1CCC(C(N)=O)CC1)S(=O)(=O)c1ccc(SC)cc1	3	1	4	75*	i	-1
O=C1c2ccccc2-n2c1nc1ccccc1c2=O	-2	-1	0	8	+	0
C/C(=N/NC(=O)c1ccoc1C)c1ccc(NC(=O)c2ccncc2)cc1	-1	5	-6	-7	i	1
Cc1ccc(C)c(N2CCN(C(=S)Nc3ccc4nc(N5CCN(C)CC5)cc(C)c4c3)CC2)c1	0	22*	-8	-13	.	-2
CN(Cc1ccccc1)S(=O)(=O)c1nnc(NC(=O)c2ccc(F)cc2)s1	4	4	1	59*	i	0
Cc1cc(C)n2nc(C(=O)OCC(=O)N(C)C3CCS(=O)(=O)C3)nc2n1 (centres undefined)	.	2	-4	-4	i	1
COc1ccc2nc3ccccc3nc2c1NC(=O)c1ccc(Cl)cc1Cl	-30	-8	0	-150	i	178*
COC(=O)c1oc2ccc(OC)cc2c1N	-4	2	0	-7	+	0
O=C(Nc1ccccc1)Nc1cc(OCC(F)(F)F)cc(OCC(F)(F)F)c1	.	-4	.	55*	i	23
COc1cccc(-c2nn(C)c3sc(C(=O)N4CCOCC4)cc23)c1	3	0	2	7	i	-2
